Bioassay records: PubChem BioAssay, National Center for Advancing Translational Sciences (NCATS)
12-LOX inh: Primary qHTS assay for inhibitors of human arachidonate 12S-lipoxygenase (ALOX12): Round 2; purified 12hLO, xylenol orange hydroperoxide absorbance; 1.1% of 580,000 active; AID 1671190, 2021; Potency, µM (highest dose often 108 µM), most hits filed as inhibitors; Polyunsaturated fatty acid lipoxygenase ALOX12 (Homo sapiens), P18054
Target sequence (P18054 whole entry, looked up): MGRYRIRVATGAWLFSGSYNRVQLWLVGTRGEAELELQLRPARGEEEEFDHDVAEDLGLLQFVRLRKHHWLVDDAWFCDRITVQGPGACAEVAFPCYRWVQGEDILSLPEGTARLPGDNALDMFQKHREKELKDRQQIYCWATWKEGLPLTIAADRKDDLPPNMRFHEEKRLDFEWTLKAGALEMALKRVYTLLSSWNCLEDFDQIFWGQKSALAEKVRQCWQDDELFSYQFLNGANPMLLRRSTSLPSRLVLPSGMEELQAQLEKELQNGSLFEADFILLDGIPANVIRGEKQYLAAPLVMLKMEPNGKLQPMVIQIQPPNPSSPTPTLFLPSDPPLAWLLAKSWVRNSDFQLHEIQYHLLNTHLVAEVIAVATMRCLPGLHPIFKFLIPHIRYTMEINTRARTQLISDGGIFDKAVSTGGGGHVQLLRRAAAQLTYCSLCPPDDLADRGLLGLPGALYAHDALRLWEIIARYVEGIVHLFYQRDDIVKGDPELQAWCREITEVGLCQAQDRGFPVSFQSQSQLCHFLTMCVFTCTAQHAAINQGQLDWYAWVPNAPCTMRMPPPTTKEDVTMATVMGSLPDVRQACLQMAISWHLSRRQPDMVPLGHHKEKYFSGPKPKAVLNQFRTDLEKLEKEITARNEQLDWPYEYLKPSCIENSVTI
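Hydroperoxide product was detected by ferrous iron/xylenol orange as the 573 to 405 nm absorbance ratio. Arachidonic acid at 40 uM (final) was turned over for 30 min at room temperature by 150 nM human 12hLO, pH 7.0 Hepes buffer, after 15 min compound preincubation.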
DT40 TDP1 no CPT: qHTS for Inhibitors of human tyrosyl-DNA phosphodiesterase 1 (TDP1): qHTS in cells in absence of CPT | DT40 Tdp1-/- hTDP1 cells, no CPT, ATP luminescence, 48 h | Potency, µM (series often up to 46.2 µM), hits mostly inhibitors | 15% of 420,000 active; further: nearly all actives have a fitted effect of over 55% in size
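Camptothecin absent (DMSO only). Human TDP1-complemented DT40 knockout cells, 400 cells/well, 37 °C for minimum 48 hr; ATP measured via CellTiter-Glo, 30 min dark incubation, luminescence.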
VP16 counter: VP16 counterscreen qHTS for inhibitors of ROR gamma transcriptional activity. Drosophila S2 Gal4-VP16 UAS-luciferase, luminescence, 20 h. Potency, µM (titrated, usually from 53.6 µM), most hits filed as inhibitors. 3.5% of 310,000 active. AID 2546, 2010;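 further: Gal4-VP16 expression switched on by copper sulfate through the metallothionein promoter; nearly all actives have a fitted effect of over 50% in size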
RORg inh: qHTS for inhibitors of ROR gamma transcriptional activity; Nuclear receptor ROR-gamma (Mus musculus), P51450; Potency, µM (titrated, usually from 53.6 µM), most hits filed as inhibitors; 5.4% of 310,000 active; Drosophila S2 Gal4-RORgamma UAS-luciferase reporter, 20 h; AID 2551, 2010; further: nearly all actives have a fitted effect of over 60% in size
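A Gal4/UAS one-hybrid system in insect cells: metallothionein-promoter Gal4–ROR gamma fusion plus Photinus luciferase reporter. Copper sulfate 700 uM final, 20 hr ambient incubation, luminescent detection after 10 min with reagent.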
TDP1 cell CPT: qHTS for Inhibitors of human tyrosyl-DNA phosphodiesterase 1 (TDP1): qHTS in cells in presence of CPT; chicken DT40 Tdp1-/-;hTDP1 cells + 20 nM CPT, ATP luminescence, 48 h; Potency, µM (titrated, usually from 46.2 µM), most hits filed as inhibitors; 12% of 420,000 active; further: nearly all actives have a fitted effect of over 55% in size
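Chicken DT40 Tdp1-/- cells stably complemented with human TDP1 were seeded at 400 cells/well in medium containing 20 nM camptothecin, exposed to pin-transferred compounds, and grown at 37 °C for at least 48 hr. Viability was read as ATP luminescence.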
ELG1 repair inh: qHTS screen for small molecules that inhibit ELG1-dependent DNA repair in human embryonic kidney (HEK293T) cells expressing luciferase-tagged ELG1 | 2.3% of 330,000 active | HEK293T ELG1-luciferase reporter, luminescence, 16 h; DNA damage induced by 5-fluorouridine | Potency, µM (series often up to 46.1 µM), usual class: inhibitors; further: nearly all actives have a fitted effect of over 55% in size
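Luminescence from the luciferase reporter, measured 30 min after ONE-Glo reagent at room temperature, was the read-out. Beforehand, 2,000 cells per well were exposed for 16 hr at 37 °C to 5-fluorouridine together with compound or vehicle.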
Numbers stand for hits; . = inactive; ? = inconclusive; / = no result given; [ ] = another dose, or the depositor's remark. Only some compounds are listed: those with a hit (about 15% of all), similar ones and a draw of the others. The call rests on the fitted dose curve; in most records, active means well fitted curve in the direction sought with a large enough effect; inconclusive means small, poorly fitted or top-dose-only effect, or another doubt; inactive means no such curve, though single readings can be large; an effect the other way counts as inactive or inconclusive.

SMILES | 12-LOX inh | DT40 TDP1 no CPT | VP16 counter | RORg inh | TDP1 cell CPT | ELG1 repair inh
COc1ccc(NC(=O)COc2ccc(N(C)S(=O)(=O)c3ccc(C)cc3)cc2)cc1 | . | ? | . | ? | ? | ?
CC(C)c1ccc(/C=C/C(=O)NC(=S)NN2CCOCC2)cc1 | ? | ? | 4.5µM | 4µM | ? | ?
CSc1ccc(CCNC(=O)CCc2nnc3ccc(N4CCC5(CC4)OCCO5)nn23)cc1 | . | . | . | . | . | 9.2µM
COC(=O)[C@@]12C[C@@H](CC(=O)NCC34CC5CC(CC(C5)C3)C4)C(=O)N(Cc3ccccc3)C1=CCC(C)(C)C2 | . | 21µM | / | / | ? | /
COc1ccc(CCNC(=O)CN(c2ccc(Cl)c(C(F)(F)F)c2)S(C)(=O)=O)cc1OC | . | / | / | / | / | /
Cc1ccc(-c2noc(CSc3nnc(Cc4ccccc4)n3-c3cccc(C)c3)n2)cc1 | . | 18µM | . | . | ? | .
Nc1cccc(-c2nc3ccccc3[nH]2)c1 | . | ? | . | ? | ? | ?
CCc1cccc2c(/C=C(/C#N)c3nc4cc(C)c(C)cc4[nH]3)c[nH]c12 | . | / | / | / | / | /
OC(CCCN1CCCCC1)(c1ccccc1)c1ccc(C(F)(F)F)cc1 (centres undefined) | . | 18.4µM | / | / | ? | /
COc1cccc(S(=O)(=O)N2CCCC(Cc3noc(-c4cnccn4)n3)C2)c1 (centres undefined) | . | / | / | / | / | /
COc1ccc(-c2cc3nc(C)cc(N4CC(C)CC(C)C4)n3n2)cc1 (centres undefined) | . | 18µM | ? | ? | ? | ?
COc1ccc(-c2csc(NC(=O)CSC(C)C(=O)Nc3cc(C)on3)n2)cc1OC (centres undefined) | . | 10.3µM | / | / | 18.4µM | ?
O=C(CN1C(=O)COc2ccc(Cl)cc21)Nc1nccs1 | . | . | / | / | . | .
COc1cccc(-n2c(-c3cccc(F)c3)nc3c(cnn3-c3ccc(C)cc3)c2=O)c1 | . | ? | / | / | ? | /
Cc1ccc(Cc2c(-c3cccc(Br)c3)nc3c(Cl)cc(C(F)(F)F)cn23)cc1 | . | 16µM | / | / | . | /
O=c1c2ccccc2nnn1Cc1ccccc1 | . | . | . | . | . | .
Cc1ccc(N=Cc2nc(-c3ccco3)oc2O)cc1 | ? | ? | . | . | . | ?
Cc1ccc(/C=C2\SC(=O)N(CCC(=O)N3CCN(C)CC3)C2=O)cc1 | ? | 23µM | . | . | 18µM | ?
CCOc1ccc(NC(=S)NC(=O)/C=C/c2ccco2)cc1 | . | 18µM | 5.6µM | 4µM | ? | ?
COC(=O)c1[nH]c2cccc(OC)c2c1NC(=O)CN1CCN(c2cccc(OC)c2)C(C)C1 (centres undefined) | ? | 15µM | .[0.365 µM] | . | ? | 13µM
CC1(C)CC(=O)c2sc(NC(=O)CN3CCCCC3)nc2C1 | 32µM | . | . | . | . | .
CC(=O)N1c2ccc(S(=O)(=O)NCC3CCC(C(=O)NC(C)(C)C)CC3)cc2CC1C (centres undefined) | . | ? | / | / | ? | /
COc1ccc(-c2nnc(SCC(=O)Nc3cccc(C(F)(F)F)c3)nc2-c2ccc(OC)cc2)cc1 | . | 18.4µM | / | / | ? | /
CN(C)C(=O)CCC(=O)N1CCCC(C(=O)c2ccc3c4c(cccc24)CC3)C1 (centres undefined) | . | 15µM | . | . | ? | ?
Cc1ccc(OCc2nc3ccccc3n2Cc2ccccc2Cl)cc1 | . | ? | / | / | 21µM | /
SMILES | 12-LOX inh | DT40 TDP1 no CPT | VP16 counter | RORg inh | TDP1 cell CPT | ELG1 repair inh
COc1cccc(C(=O)Nc2ccc(-n3nncc3C(C)(C)C)cc2)c1 | . | 21µM | . | . | ? | ?
COc1cccc(N2CCN(c3ccc([N+](=O)[O-])cn3)CC2)c1 | . | . | . | . | . | .
CCc1nnc(NC(=O)CSc2nc3c([nH]c4ccccc43)c(=O)n2-c2cc(C)cc(C)c2)s1 | . | 16.4µM | / | / | ? | /
Cc1c(Cl)cccc1NC(=O)C1CCCN(C(=O)Cc2cccc3ccccc23)C1 (centres undefined) | . | / | / | / | / | /
O=C(c1ccco1)N1CCCC(c2nc3c(nnn3Cc3cccc(Cl)c3)c(=O)[nH]2)C1 (centres undefined) | . | . | . | . | ? | .
Cc1cc(C)nc(N2CCC(CNC(=O)CCc3ccccc3)CC2)n1 | . | 21µM | . | . | ? | .
COc1ccc(CN2C(=O)c3ccccc3C2=O)cc1C(=O)Nc1ccccc1N1CCOCC1 | . | 16µM | . | . | ? | ?
CC(C)(C)c1ccc(C(=O)Nc2cccnc2)cc1 | . | ? | . | ? | ? | ?
COc1ccccc1-c1nnc2n1C(C(=O)NCc1ccc(F)cc1)CC2 (centres undefined) | .[6.33 µM] | / | / | / | / | /
